# Screening results from PubChem BioAssay.
# In the library only some 11% were active in any assay of this set; here they are far more common.
# IMPase inh: qHTS Assay for Identifying the Cell-Membrane Permeable IMPase Inhibitors. CHO-M1 cells, IP1 accumulation, HTRF TR-FRET ratio. inhibition (IP1 accumulation), % at 46.1 µM. 120,000 tested, under 10 active; active = well fitted curve in the direction sought with a large enough effect in the signal ratio, not every such curve was filed as active; inconclusive = small, poorly fitted or top-dose-only effect, or a change in a side signal; inactive = no such curve, though single readings can be large or run the other way; the % refers to the signal ratio;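 note: cells stimulated with carbachol in lithium chloride buffer; plate controls were DMSO basal wells for no effect and reference inhibitor wells for full effect; higher means more IMPase inhibition seen as more IP1 and lower FRET ratio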
#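 Elevated IP1 in lysates lowers TR-FRET signal (665/620 ratio and 620 channel reported). Cells were CHO-M1, given carbachol (50 uM as added) plus 50mM LiCl, pH 7.4, 30 min, 37C; compounds titrated up to 46 uM; AC50 by Hill equation.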
# IMPase Li inh: qHTS Assay for Identifying the Cell-Membrane Permeable IMPase Inhibitors: Potentiation with Lithium. CHO-M1 cells, IP1 TR-FRET (IP-One), carbachol + lithium. Potency, µM (titrated, usually from 59.4 µM), without a hit: top-dose activity, negative = IMPase inhibition, actives largely listed as inhibitors. 210,000 tested, 0.35% active. AID 1457, 2008; active = well fitted inhibition curve with a large enough effect; inconclusive = small, poorly fitted or top-dose-only effect; inactive = no such curve, though single readings can be large or run the other way;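 note: IP1 builds up when IMPase is blocked and the TR-FRET signal falls; potency is the fitted concentration of half-maximal effect; plate controls were basal vehicle for no effect and high inhibitor control for full effect; nearly all actives have a fitted effect of over 50% in size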
#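 Steps: plate 2000 CHO-M1 cells per well and culture 16–30 h; add compound and lithium; incubate 30 min, 37C; add d2-IP1 tracer and Eu cryptate anti-IP1 antibody in lysis buffer; read after 10 min at room temperature.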
# PNC assembly inh: High Content Assay for Compounds that inhibit the Assembly of the Perinucleolar Compartment; 140,000 tested, 3.1% active; activity change (PNC), negative = inhibition, % at 10 µM; PC3M PTB-GFP, PNC prevalence imaging, 16 h; active compounds read low;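 active = readout at or below -70, meaning at least 70% loss of cells showing the perinucleolar compartment, a nuclear body marking cancer cells; inconclusive = readout between -30 and a set limit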;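 note: plate controls were DMSO wells for no effect and camptothecin positive control wells for full effect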
#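 Read-out is percentage of cells bearing a perinucleolar compartment, from automated 20x imaging of fixed, Hoechst-stained PC3M PTB-GFP cells. Cells were seeded 4 h, then exposed 16 h to compound (23 nl of library stock) in duplicate plates.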
# ALDH1A1 inh: qHTS Assay for Inhibitors of Aldehyde Dehydrogenase 1 (ALDH1A1); Aldehyde dehydrogenase 1A1 (Homo sapiens), P00352; AID 1030, 2008; 220,000 tested, 7.3% active; Potency, µM (doses to about 75.3 µM), inactives show at the highest dose activity, negative = inhibition, usual class: inhibitors; Purified ALDH1A1, NADH fluorescence, propionaldehyde substrate;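 note: potency is the fitted concentration of half-maximal effect; plate controls were no enzyme wells and a reference inhibitor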
# Target sequence (P00352 whole entry, looked up): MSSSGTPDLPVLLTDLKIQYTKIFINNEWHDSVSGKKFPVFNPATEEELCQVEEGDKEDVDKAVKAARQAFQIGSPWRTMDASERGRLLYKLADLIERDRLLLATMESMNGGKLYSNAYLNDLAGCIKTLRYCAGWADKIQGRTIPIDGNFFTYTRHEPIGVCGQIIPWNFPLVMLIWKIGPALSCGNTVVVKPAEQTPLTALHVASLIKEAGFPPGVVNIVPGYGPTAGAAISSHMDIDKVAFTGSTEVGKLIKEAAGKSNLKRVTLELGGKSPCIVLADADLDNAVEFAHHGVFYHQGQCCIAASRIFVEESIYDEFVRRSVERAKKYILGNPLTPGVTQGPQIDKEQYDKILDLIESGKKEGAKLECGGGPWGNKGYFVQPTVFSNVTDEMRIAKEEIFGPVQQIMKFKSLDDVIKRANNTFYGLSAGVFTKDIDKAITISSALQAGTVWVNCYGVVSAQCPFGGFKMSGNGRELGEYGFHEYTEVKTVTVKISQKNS
# HPGD block: qHTS Assay for Inhibitors of HPGD (15-Hydroxyprostaglandin Dehydrogenase); 15-hydroxyprostaglandin dehydrogenase [NAD(+)] (Homo sapiens), P15428; purified HPGD, NADH fluorescence kinetic, PGE2 substrate; Potency, µM, inactives show top-dose activity change, negative = inhibition, most hits filed as inhibitors; 150,000 tested, 4.3% active; note: potency is the fitted concentration of half-maximal effect
#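 20 nM HPGD preincubated 15 min at room temperature with compound in 50 mM Tris-HCl pH 8, 0.01% Tween 20. Started with 1 mM NAD+ and 30 uM prostaglandin E2; NADH fluorescence (360/450 nm) read 5 times over 30-s intervals, last minus first.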
# Starred values were filed as active, the others as inactive; ? = inconclusive; / = no result shown; ! = a repeat was not active; [ ] = dose if it differs, or a comment. Unless noted, calls come from the whole dose curve; as a rule, active = well fitted inhibition curve with a large enough effect (not every such curve was filed as active); inconclusive = small, poorly fitted or top-dose-only effect, or another doubt; inactive = no such curve, though single readings can be large or run the other way. Unless noted, % is set by controls: 0 for no effect and ±100 for the full control effect.
SMILES,IMPase inh,IMPase Li inh,PNC assembly inh,ALDH1A1 inh,HPGD block
COCCn1c(C)cc(C2=NNC(=Nc3ccccc3F)SC2)c1C,0,-3%[38.3 µM],14,18µM*,-23%
Cc1ccc(Cn2c3ccccc3c3cn[nH]c(=O)c32)cc1,5,23%[38.3 µM],-108*,?,-18%
CC(=O)NCc1cc(-c2nn(C)c(=O)c3ccccc23)ccc1C,-5,25%[38.3 µM],?,-3%,-28%
O=C(NN=C1CCCC1)c1[nH]c2ccc(Cl)cc2c1-c1ccccc1,/,/,/,11µM*,/
CC(C)c1ccc(NC(=O)c2sccc2-n2cccc2)cc1,/,10%,/,?,/
COCc1nnc(NC(=O)CSc2ccc(C)cc2)s1,-1,-3%[38.3 µM],19,20µM*,28µM*
Nc1cc[n+](CC(=O)c2ccc3c(c2)OCCO3)cc1,/,-2%,53,4%,-22%
CCCc1nn(-c2cc(Cl)ccc2OC)c2c1C(=O)CCC2,-7,10%[38.3 µM],-97*,-2%,-3%
COc1ccc(-n2c(Cc3cccn3C)nnc2SCC(=O)Nc2cccc(C)c2C)cc1,?,9%,45,14µM*,-11%
CCCC(C)NC(=O)COc1ccc(S(=O)(=O)c2ccc(OCC(=O)NC(C)CCC)cc2)cc1 (configuration not stated),/,7%,6,?,-12%
C#Cc1cccc(NC(=O)c2ccc(Cl)cc2Cl)c1,/,/,/,1%,/
COc1cccc(-c2cc(=O)c3cc(NC(=O)c4cccnc4)ccc3[nH]2)c1,/,0%,/,8%,-10%
O=C(CN(C(=O)c1cc2c(s1)CCC2)C1CCCC1)NCc1cccs1,9,-2%[38.3 µM],-27,16µM*,-6%
Cc1ccc(NC(=O)C(Nc2cccc(C)c2)c2ccccc2)cc1 (configuration not stated),/,19%,16,28µM*,-13%
c1ccc(-c2nnc3sc(-c4csc5c4CCCC5)nn23)cc1,10,28%,3,7.9µM*,11µM*
Cc1nnc(SCC(=O)Nc2nccs2)[nH]c1=O,-14,2%[38.3 µM],-21,-9%,-12%
O=S(=O)(c1ccccc1)c1nc(-c2ccc(F)cc2)oc1N1CCCCCC1,3,/,/,/,/
COc1ccc(NC(=O)Cn2c(=O)n(Cc3ccccc3Cl)c(=O)c3cc(OC)c(OC)cc32)cc1OC,6,/,/,/,/
Cc1ccccc1-n1c(=O)cc(NCc2ccc3c(c2)OCO3)[nH]c1=O,5,20%[38.3 µM],45,14µM*,-23%
COc1cc2c3c(c1)C1(C(=O)N3C(C)(C)C=C2C)C(C#N)=C(N)Oc2cc(C)oc(=O)c21 (configuration not stated),13,3%[38.3 µM],-28,4µM*,-9%
CCOC(=O)C(C)n1cnc2c1c(=O)[nH]c(=O)n2C (configuration not stated),2,1%,-100*,7%,-19%
O=C(CCl)Nc1cccc(-c2cnc3ccccc3n2)c1,2,30%[38.3 µM],?,0.89µM*,-15%
COc1ccc(/C=C(\C#N)C(=O)NCCc2ccccc2)cc1OCc1ccccc1,/,7%,48,?,?
CCn1c2ccccc2c2cc(NC(=O)CSc3nnc(-c4ccccc4)o3)ccc21,3,22%[38.3 µM],17,?,-13%
O=C(O)c1cnc(-c2ccccc2)nc1Sc1ccc(Cl)cc1,0,-8%[38.3 µM],0,2%,-2%
SMILES,IMPase inh,IMPase Li inh,PNC assembly inh,ALDH1A1 inh,HPGD block
COc1ccc(CNC(=O)CCSCc2cccc(Cl)c2)cc1,-2,1%,7,?,-26%
CC1CN(CC(O)COC(c2ccccc2)c2ccccc2)CC(C)O1 (configuration not stated),5,11%,?,25µM*,-6%
N.N.N.N.N.N.N.N.N.N.N.N.N.N.O.O.[Cl-].[Cl-].[Cl-].[Cl-].[Cl-].[Cl-].[Ru].[Ru].[Ru],/,10%,/,-6%,-9%
O=C(c1cccc(F)c1)N1CCC(N2CCOCC2)CC1,-6,17%[38.3 µM],1,14µM*,-8%
CC(=O)c1ccc(NC(=O)c2cc(-c3ccc(C)s3)nc3ccccc23)cc1,4,/,/,/,/
CN(C)CCCCSC(=N)N,6,6%,/,25µM*!,2%
N#C/C(=C\c1cn[nH]c1-c1ccc(Cl)cc1)C(=O)NCc1ccccc1,3,44%[38.3 µM],?,22µM*,?
O=C(Nn1c(-c2ccccc2)nc2ccccc2c1=O)C1CCC1,4,14%[38.3 µM],24,?,-6%
Cc1[nH]c2ccccc2c1C1C(c2ccccc2)=NN=C(C(C)C)N1O (configuration not stated),15,27%,-103*,-11%,-17%
COC(=O)c1c(NC(=O)COC(=O)c2ccc(Cl)cc2[N+](=O)[O-])sc2c1CCCCC2,28,2%,?,1%,-13%
CCC/C(=N/NC(=O)c1ccc2c(c1)OCO2)c1cccs1,/,22%,-22,?,16µM*
Cc1ccc(-c2csc3ncnc(-n4nc(C)cc4N)c23)cc1,6,14%[38.3 µM],7,2µM*,-13%
COc1ccc(CNC(=O)c2ccccc2SC)cc1,-5,5%[38.3 µM],5,6%,6.3µM*
Cc1cccc(CSc2nc3[nH]ncc3c(=O)[nH]2)c1,/,16%,/,8.9µM*,/
Cc1ccc(-n2c(C)cc3c2CC(C)(C)CC3=O)cc1C,2,-5%[38.3 µM],-85*,?,-4%
C=CCn1c(C)cc(C(=O)COc2ccc(S(=O)(=O)N3CCCC3)cc2[N+](=O)[O-])c1C,/,4%,25,5µM*,-11%
Cc1nn(C)c(C)c1N1C(=O)c2cccc3c(Br)ccc(c23)C1=O,?,6%,-2,2%,-20%
CCOc1c(Br)cc(C2CC(=O)Nc3cc4c(cc32)OCO4)cc1OC (configuration not stated),6,/,/,/,/
COc1ccccc1N1CCN(C2=NS(=O)(=O)c3ccccc32)CC1,7,20%[38.3 µM],41,18%,-8%
O=C(c1ccccc1)[C@@H]1[C@@H](C(=O)c2ccc(F)cc2)[C@@]2(C(=O)Nc3ccccc32)[C@H]2c3ccccc3C=CN12,-6,/,26,11µM*,/
CCCCCCC1=Cc2cc(OC)c(OC)cc2C(C(C(C)=O)C(=O)OC)O1 (configuration not stated),/,/,/,10%[13.5 µM],/
CC(C)(C)c1ccc(Oc2nc3ccccn3c(=O)c2/C=C(\C#N)c2nc3ccccc3[nH]2)cc1,-11,/,/,/,/
O=C(Nc1cccs1)NC1CCCC1,-9,22%[38.3 µM],29,7.1µM*,32µM*
COC(=O)N1CCC2(CC1)CCN(C(c1ccccc1)c1ccccc1)CC2,/,27%,/,10%,-1%
COc1cc(/C=C2\SC(N)=NC2=O)ccc1OCC(=O)Nc1ccc(C)cc1,10,-6%,-19,7%,4.5µM*
S=c1nc[nH]c2c1sc1nc(N3CCOCC3)c3c(c12)CCCC3,/,11µM*,/,1.4µM*,/
Nc1ccc(N(CCO)CCO)cc1,/,56%,/,16µM*,/
